Source: the supplement of paper PMC11732987, “Enantioselective OTUD7B fragment discovery through chemoproteomics screening and high-throughput optimisation” (Communications Chemistry, 2025)
Unmarked numbers belong to inactive results.

Key:
Assay in all cases: log2 ratio of Biotin-Ahx-Ub-VS probe labelling (fragment/DMSO); higher = less target engagement (more negative = stronger competition), active = hit call of the paper (q ≤ 0.05, log2 ratio ≤ -1)
Settings in all cases: compound concentration: 200 uM; treatment time: 3 h
UniProt O00507 = molecular target: UniProt O00507
UniProt O00507, sequence (O00507 whole entry, the tested form may be a part): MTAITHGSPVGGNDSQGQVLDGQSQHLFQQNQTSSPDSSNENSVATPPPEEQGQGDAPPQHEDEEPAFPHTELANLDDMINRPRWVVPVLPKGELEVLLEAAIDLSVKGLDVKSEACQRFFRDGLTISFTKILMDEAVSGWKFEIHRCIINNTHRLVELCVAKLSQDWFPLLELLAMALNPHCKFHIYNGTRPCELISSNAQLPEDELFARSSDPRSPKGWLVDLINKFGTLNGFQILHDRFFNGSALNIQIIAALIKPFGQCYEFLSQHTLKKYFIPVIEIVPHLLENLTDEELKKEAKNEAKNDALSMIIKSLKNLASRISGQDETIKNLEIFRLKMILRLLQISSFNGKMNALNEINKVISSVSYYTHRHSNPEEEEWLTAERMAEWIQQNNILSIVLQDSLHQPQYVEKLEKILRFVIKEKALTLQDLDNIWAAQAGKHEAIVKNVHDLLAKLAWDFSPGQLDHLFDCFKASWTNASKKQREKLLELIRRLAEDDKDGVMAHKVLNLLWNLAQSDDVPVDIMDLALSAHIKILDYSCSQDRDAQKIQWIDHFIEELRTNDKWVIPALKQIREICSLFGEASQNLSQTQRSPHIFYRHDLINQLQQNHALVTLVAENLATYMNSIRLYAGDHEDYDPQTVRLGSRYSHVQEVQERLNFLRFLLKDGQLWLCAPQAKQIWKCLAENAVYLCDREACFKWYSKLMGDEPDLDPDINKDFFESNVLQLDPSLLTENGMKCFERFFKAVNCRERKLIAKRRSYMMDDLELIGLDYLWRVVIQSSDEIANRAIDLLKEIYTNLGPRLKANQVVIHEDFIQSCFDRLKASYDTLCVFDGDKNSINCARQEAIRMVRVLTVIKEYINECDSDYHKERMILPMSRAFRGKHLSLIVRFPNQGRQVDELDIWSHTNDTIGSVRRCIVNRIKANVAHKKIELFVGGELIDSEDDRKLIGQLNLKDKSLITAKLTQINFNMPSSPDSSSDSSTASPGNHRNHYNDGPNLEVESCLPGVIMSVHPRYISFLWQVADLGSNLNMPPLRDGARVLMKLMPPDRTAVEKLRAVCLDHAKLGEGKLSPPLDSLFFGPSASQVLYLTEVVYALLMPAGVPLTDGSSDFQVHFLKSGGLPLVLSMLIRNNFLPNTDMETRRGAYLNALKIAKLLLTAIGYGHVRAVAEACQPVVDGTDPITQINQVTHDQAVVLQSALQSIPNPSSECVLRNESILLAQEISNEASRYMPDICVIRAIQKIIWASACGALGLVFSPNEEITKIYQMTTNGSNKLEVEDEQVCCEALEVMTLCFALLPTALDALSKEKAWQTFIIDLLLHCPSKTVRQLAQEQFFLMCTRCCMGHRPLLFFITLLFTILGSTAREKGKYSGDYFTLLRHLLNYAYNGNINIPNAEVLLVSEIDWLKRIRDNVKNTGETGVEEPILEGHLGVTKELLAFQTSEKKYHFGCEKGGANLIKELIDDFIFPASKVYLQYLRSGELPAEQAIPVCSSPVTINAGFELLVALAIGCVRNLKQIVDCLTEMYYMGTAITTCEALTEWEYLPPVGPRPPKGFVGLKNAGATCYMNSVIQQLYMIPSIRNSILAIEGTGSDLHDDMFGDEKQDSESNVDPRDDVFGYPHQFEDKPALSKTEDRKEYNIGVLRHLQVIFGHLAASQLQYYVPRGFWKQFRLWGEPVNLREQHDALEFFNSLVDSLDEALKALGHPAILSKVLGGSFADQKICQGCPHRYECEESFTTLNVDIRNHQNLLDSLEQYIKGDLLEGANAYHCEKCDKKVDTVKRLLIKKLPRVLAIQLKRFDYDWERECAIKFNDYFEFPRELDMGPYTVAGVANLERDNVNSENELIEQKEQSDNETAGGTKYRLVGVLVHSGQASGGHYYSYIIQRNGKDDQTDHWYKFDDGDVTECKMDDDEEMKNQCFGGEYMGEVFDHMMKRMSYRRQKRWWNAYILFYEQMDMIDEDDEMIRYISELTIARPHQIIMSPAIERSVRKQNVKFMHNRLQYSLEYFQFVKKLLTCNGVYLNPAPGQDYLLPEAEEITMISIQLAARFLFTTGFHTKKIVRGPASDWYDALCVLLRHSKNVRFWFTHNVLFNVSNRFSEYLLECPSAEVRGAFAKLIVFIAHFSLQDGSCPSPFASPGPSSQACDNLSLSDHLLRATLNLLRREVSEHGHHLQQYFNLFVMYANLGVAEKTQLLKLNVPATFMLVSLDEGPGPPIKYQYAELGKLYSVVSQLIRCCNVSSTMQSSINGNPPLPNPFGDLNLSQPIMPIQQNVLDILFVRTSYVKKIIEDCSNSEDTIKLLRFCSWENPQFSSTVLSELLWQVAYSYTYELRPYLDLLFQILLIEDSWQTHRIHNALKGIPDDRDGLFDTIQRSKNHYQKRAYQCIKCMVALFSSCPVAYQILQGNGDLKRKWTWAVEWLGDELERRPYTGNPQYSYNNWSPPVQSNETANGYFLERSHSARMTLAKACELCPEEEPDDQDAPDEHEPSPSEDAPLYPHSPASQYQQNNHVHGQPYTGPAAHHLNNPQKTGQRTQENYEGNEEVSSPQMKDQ
Method in brief: (§1)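 Using Biotin-Ahx-Ub-VS at 0.5 µM final for 1 h, DUBs were labelled in HEK293T lysate (495 µg per sample) that had first been treated in triplicate with fragment at 200 µM or vehicle for 3 h. NeutrAvidin enrichment, LysC and trypsin digestion and diaPASEF LC-MS/MS followed. Spectronaut label-free quantities were global-median-normalised. Values are average log2 fragment/vehicle ratios by unpaired t-test, using proteins with ≥2 unique peptides.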

UniProt P51784 = molecular target: UniProt P51784
UniProt P51784, sequence (P51784 whole entry): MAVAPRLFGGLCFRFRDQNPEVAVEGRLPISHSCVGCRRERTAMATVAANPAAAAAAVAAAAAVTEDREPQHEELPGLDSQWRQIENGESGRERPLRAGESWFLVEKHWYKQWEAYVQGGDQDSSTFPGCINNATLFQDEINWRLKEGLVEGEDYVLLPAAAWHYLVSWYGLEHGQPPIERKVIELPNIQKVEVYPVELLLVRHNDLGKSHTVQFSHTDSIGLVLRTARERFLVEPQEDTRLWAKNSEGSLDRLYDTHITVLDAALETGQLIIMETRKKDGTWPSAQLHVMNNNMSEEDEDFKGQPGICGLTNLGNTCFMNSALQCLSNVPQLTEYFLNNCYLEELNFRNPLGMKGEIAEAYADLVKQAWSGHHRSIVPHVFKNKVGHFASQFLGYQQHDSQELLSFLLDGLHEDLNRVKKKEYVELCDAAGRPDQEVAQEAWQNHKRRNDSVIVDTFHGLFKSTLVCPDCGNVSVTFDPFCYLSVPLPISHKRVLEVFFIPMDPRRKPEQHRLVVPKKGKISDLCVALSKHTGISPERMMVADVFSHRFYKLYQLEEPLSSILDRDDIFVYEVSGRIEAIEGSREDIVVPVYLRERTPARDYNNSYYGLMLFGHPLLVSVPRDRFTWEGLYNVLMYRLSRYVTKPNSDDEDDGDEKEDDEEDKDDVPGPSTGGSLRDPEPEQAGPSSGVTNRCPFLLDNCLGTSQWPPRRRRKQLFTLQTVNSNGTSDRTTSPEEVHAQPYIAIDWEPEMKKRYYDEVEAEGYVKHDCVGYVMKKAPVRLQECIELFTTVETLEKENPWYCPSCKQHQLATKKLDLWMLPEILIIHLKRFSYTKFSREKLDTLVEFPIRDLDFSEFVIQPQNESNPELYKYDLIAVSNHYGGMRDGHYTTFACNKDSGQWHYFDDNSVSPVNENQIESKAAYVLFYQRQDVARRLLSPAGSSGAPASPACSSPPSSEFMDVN
Method in brief: as §1

UniProt Q5T2D3 = molecular target: T1, UniProt Q5T2D3
T1 sequence (whole entry): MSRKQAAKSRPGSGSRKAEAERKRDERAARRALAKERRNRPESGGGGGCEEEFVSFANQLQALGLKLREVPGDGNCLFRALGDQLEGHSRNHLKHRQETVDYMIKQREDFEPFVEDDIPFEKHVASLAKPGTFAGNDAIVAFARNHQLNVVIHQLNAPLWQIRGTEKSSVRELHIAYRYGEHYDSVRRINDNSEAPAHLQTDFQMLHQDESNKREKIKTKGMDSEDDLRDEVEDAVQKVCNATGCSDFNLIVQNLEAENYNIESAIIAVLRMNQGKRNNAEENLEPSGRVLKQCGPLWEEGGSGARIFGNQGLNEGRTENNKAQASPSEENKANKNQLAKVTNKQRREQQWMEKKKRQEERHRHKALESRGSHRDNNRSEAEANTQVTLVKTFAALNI
Method in brief: as §1

UniProt Q8TE49 = molecular target: T2, UniProt Q8TE49
T2 sequence (whole entry): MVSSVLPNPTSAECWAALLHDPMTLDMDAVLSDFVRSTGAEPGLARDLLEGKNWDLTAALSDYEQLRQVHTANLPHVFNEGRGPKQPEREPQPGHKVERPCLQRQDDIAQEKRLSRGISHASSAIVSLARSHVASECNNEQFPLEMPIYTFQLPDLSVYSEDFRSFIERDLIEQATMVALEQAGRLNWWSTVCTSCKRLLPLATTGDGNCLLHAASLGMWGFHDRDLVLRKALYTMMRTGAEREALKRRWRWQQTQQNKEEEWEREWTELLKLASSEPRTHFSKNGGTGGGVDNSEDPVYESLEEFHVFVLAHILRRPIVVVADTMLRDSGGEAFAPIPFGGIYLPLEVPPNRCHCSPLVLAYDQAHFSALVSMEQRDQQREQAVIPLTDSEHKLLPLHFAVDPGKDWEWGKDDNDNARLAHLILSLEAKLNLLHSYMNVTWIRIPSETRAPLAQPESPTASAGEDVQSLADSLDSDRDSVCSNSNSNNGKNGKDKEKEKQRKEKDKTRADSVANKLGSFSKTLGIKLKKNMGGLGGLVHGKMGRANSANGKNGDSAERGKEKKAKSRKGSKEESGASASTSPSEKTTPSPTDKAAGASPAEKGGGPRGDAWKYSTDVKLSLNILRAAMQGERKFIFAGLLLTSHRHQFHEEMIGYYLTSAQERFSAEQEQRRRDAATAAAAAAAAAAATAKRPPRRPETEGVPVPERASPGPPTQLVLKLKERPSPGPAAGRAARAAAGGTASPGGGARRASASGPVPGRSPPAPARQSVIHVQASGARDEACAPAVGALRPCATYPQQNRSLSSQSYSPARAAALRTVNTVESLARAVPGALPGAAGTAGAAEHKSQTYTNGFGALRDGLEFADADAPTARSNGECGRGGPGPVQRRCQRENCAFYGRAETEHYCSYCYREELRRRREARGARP
Method in brief: as §1

UniProt Q9P2H5 = molecular target: T3, UniProt Q9P2H5
T3 sequence (whole entry): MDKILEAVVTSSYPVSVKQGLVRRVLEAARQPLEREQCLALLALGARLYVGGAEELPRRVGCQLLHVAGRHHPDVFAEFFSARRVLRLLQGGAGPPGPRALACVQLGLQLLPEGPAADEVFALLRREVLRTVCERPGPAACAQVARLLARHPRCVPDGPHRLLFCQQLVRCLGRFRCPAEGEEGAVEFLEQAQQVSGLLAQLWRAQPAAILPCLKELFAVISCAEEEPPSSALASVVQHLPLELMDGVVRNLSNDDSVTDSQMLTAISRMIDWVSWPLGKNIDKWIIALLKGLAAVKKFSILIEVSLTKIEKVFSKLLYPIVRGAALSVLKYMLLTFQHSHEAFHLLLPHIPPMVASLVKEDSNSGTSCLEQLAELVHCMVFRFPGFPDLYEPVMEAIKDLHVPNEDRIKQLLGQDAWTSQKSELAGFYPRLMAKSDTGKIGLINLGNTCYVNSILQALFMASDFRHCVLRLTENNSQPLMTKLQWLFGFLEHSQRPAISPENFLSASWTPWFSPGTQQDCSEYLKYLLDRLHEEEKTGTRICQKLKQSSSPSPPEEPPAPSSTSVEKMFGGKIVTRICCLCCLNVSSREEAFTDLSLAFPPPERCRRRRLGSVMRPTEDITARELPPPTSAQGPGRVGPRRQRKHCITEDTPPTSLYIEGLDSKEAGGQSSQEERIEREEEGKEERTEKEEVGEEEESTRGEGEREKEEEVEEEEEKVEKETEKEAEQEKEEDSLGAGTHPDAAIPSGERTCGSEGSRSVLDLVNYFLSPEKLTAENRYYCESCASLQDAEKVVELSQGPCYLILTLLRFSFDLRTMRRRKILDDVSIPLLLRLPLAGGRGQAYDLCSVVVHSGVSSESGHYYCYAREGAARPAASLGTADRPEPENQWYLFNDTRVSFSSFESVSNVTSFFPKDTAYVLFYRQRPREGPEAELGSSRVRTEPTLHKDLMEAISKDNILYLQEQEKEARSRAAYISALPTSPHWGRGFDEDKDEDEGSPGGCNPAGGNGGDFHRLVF
Method in brief: as §1

UniProt Q9UGI0 = molecular target: T4, UniProt Q9UGI0
T4 sequence (whole entry): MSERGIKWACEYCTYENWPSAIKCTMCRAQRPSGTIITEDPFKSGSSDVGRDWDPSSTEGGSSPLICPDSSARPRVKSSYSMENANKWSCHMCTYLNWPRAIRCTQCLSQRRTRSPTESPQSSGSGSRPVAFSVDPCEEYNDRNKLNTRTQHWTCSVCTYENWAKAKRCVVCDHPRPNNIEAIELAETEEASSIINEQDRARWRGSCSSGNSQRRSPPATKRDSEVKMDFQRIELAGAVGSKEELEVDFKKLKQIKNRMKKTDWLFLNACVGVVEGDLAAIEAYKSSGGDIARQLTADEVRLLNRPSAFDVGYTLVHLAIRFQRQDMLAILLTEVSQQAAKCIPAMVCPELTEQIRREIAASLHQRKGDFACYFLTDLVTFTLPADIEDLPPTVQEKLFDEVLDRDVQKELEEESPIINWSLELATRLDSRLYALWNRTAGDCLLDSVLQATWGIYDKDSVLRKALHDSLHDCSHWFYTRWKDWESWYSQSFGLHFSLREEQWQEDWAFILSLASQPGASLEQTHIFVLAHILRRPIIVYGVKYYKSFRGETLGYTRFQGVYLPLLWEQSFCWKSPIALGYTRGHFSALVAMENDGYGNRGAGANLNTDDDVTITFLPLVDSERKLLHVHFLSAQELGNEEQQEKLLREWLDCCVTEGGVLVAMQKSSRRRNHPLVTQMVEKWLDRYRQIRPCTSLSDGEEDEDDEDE
Method in brief: as §1

YOD1 = molecular target: T5, YOD1 (UniProt Q5VVQ6)
T5 sequence (whole entry): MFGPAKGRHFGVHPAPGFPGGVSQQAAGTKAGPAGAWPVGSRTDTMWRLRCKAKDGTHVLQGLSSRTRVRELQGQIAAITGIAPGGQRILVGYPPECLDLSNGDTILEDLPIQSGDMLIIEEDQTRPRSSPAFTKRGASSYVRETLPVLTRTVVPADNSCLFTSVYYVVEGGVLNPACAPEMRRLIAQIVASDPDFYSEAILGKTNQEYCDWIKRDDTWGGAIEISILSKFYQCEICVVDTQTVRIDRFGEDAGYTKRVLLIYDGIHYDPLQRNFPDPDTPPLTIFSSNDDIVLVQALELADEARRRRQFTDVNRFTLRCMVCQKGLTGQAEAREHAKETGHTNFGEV
Method in brief: as §1

SMILES	log2 ratio of Biotin-Ahx-Ub-VS probe labelling (UniProt O00507)	log2 ratio of Biotin-Ahx-Ub-VS probe labelling (UniProt P51784)	log2 ratio of Biotin-Ahx-Ub-VS probe labelling (UniProt Q5T2D3)	log2 ratio of Biotin-Ahx-Ub-VS probe labelling (UniProt Q8TE49)	log2 ratio of Biotin-Ahx-Ub-VS probe labelling (UniProt Q9P2H5)	log2 ratio of Biotin-Ahx-Ub-VS probe labelling (UniProt Q9UGI0)	log2 ratio of Biotin-Ahx-Ub-VS probe labelling (YOD1)
O=C(CCl)N1CCN(C(=O)Nc2ccccc2)CC1	0.452	0.16	-0.132	-0.337	-0.158	0.0377	0.444
Cc1ccccc1OCC(=O)N1CCN(C(=O)CCl)CC1	0.258	-0.215	-0.106	-0.335	-0.172	-0.104	-0.00243
O=C(CCl)N1CCCC1c1ccsc1 (configuration not stated)	-0.118	-0.115	-0.188	-0.72	-0.412	-1.53 (active)	0.14
CC(NC(=O)CCl)c1cnn(C2CC2)c1 (configuration not stated)	-0.607	-0.127	-0.192	-0.779	-0.0606	-0.311	-0.732
N#Cc1cnn(-c2ccccc2)c1NC(=O)CCl	-0.331	-0.12	-0.209	-1.4 (active)	-0.407	-1.04 (active)	-0.327
CN1c2ccccc2C(NC(=O)CCl)CS1(=O)=O (configuration not stated)	-0.0151	-0.0186	-0.275	-2.63 (active)	-0.164	-0.46	-0.0718
O=C(CCl)N1CCC(C(=O)N2CCCC2)CC1	-0.126	-0.2	-0.068	-0.199	-0.139	0.0373	0.122
CN(C)S(=O)(=O)c1ccccc1CNC(=O)CCl	-0.154	0.0361	-0.255	-0.178	-0.0151	-0.47	0.0246
O=C(CCl)N1CCC(O)(Cc2ccc(F)cc2)C1 (configuration not stated)	-0.253	0.313	-0.16	-0.0913	0.0413	-0.196	0.2
O=C(CCl)NCc1ccc(N2CCOCC2)nc1	-0.134	-0.0382	-0.374	-0.316	-0.162	-0.475	-0.207
NC(=O)C1CCCCN1C(=O)CCl (configuration not stated)	0.156	-0.0148	-0.206	-1.95 (active)	-0.204	-0.866	0.154
